Reference: article PMC7862700, “An all-to-all approach to the identification of sequence-specific readers for epigenetic DNA modifications on cytosine”

How the values were obtained:
Test in all cases: DAPPL (digital affinity profiling via proximity ligation, sequencing); 10 mM Tris-HCl pH 7.5, 50 mM NaCl, 1 mM DTT, 4% glycerol, room temperature, 30 min; GST-TFs on glutathione beads, 16-mer random dsDNA library, 0.1% formaldehyde crosslink after washing; high values mean tight binding
[1] = target: T1, FEV (Homo sapiens, UniProt Q99581 1-238); details: protein: recombinant; tags: N-terminal GST; dsDNA, one strand shown
T1 sequence: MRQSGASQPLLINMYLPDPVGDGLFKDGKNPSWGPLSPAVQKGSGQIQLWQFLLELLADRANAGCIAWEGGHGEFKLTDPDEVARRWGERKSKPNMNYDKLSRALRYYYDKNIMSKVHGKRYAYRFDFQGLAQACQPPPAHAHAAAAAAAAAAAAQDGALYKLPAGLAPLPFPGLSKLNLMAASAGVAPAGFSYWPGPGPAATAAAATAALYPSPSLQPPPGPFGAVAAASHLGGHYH
Method in brief: (§1)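 Human transcription factors fused to GST were expressed in yeast, captured on glutathione beads, given DNA barcodes and pooled with a GST-only negative control. Pools were incubated with 200 nmole of a 16-mer random double-stranded DNA library in Tris/NaCl/DTT/glycerol buffer at room temperature for 30 min. They were then washed, crosslinked with 0.1% formaldehyde, proximity-ligated (BsaI/T4 ligase, 1 h, 37 °C), PCR-amplified and sequenced on an Illumina NextSeq500. Binding signal is each 6-mer's read frequency for a factor divided by its frequency for the GST control.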

[2] = target: ETV5 (Homo sapiens, UniProt P41161 1-510); details: protein: recombinant; tags: N-terminal GST; dsDNA, one strand shown
Method in brief: as §1

[3] = target: HSF1 (Homo sapiens, UniProt Q00613 1-529); details: protein: recombinant; tags: N-terminal GST; chain copies: 3; dsDNA, one strand shown
Method in brief: as §1

[4] = target: T2, SPIC (Homo sapiens, UniProt Q8N5J4 1-248); details: protein: recombinant; tags: N-terminal GST; dsDNA, one strand shown
T2 sequence: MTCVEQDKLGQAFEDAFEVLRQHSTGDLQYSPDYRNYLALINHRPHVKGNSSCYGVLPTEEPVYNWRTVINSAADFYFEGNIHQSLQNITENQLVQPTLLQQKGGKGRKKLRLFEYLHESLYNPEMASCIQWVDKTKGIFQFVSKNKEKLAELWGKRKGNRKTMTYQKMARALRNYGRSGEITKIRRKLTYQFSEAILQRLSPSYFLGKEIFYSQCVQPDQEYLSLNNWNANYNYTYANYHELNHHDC
Method in brief: as §1

[5] = target: ELF4 (Homo sapiens, UniProt Q99607 1-663); details: protein: recombinant; tags: N-terminal GST; dsDNA, one strand shown
Method in brief: as §1

[6] = target: T3, ELK4 (Homo sapiens, UniProt P28324-2 1-405); details: protein: recombinant; tags: N-terminal GST; dsDNA, one strand shown
T3 sequence: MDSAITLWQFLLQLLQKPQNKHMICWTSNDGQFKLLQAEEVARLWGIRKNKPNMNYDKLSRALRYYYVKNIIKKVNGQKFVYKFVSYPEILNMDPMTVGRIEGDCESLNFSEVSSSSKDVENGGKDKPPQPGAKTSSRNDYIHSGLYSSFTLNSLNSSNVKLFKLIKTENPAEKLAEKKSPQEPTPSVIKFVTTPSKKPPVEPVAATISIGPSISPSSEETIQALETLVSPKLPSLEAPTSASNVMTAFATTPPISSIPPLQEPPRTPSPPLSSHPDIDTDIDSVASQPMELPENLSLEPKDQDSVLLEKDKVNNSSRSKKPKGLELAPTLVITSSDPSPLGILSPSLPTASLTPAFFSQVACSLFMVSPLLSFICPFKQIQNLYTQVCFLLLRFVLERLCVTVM
Method in brief: as §1

[7] = target: T4, ETV2 (Homo sapiens, UniProt O00321 1-342); details: protein: recombinant; tags: N-terminal GST; dsDNA, one strand shown
T4 sequence: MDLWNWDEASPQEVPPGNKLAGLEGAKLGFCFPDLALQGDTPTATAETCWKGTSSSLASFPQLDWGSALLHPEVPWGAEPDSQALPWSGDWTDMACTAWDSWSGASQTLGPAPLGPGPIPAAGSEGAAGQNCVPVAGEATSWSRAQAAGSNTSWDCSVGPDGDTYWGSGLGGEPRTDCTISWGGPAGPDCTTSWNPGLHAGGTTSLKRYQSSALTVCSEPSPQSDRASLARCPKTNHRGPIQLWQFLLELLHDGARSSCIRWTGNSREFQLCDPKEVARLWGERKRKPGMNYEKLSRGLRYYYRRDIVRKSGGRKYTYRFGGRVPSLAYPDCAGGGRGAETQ
Method in brief: as §1

[8] = target: T5, ELF3 (Homo sapiens, UniProt P78545 1-371); details: protein: recombinant; tags: N-terminal GST; dsDNA, one strand shown
T5 sequence: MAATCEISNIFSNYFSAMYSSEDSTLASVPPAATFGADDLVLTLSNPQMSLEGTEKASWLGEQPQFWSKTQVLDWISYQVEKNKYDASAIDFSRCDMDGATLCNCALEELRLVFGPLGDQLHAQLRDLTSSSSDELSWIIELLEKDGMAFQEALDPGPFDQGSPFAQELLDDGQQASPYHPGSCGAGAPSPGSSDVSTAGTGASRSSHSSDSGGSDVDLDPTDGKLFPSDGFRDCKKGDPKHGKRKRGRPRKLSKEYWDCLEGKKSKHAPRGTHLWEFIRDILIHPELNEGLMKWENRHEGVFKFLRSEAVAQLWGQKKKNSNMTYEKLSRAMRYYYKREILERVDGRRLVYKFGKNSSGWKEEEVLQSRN
Method in brief: as §1

[9] = target: CRX (Homo sapiens, UniProt O43186 1-299); details: protein: recombinant; tags: N-terminal GST; dsDNA, one strand shown
Method in brief: as §1

[10] = target: ETV1 (Homo sapiens, UniProt P50549 1-477); details: protein: recombinant; tags: N-terminal GST; dsDNA, one strand shown
Method in brief: as §1

[11] = target: T6, ERF (Homo sapiens, UniProt P50548 1-548); details: protein: recombinant; tags: N-terminal GST; dsDNA, one strand shown
T6 sequence: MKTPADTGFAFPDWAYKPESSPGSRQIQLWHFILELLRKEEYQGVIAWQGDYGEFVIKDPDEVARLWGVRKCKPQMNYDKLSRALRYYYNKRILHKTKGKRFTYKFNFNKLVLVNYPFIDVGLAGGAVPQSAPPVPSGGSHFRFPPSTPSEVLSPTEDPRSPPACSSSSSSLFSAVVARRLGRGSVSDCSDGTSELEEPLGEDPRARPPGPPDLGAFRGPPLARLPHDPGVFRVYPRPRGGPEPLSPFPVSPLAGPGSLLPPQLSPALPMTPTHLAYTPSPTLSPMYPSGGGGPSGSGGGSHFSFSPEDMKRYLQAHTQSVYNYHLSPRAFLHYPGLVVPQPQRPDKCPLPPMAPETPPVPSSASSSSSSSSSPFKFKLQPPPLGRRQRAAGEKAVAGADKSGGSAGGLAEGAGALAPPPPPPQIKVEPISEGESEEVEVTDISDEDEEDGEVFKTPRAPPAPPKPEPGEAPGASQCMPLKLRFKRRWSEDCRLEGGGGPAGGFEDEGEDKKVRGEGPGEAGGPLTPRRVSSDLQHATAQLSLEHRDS
Method in brief: as §1

[12] = target: T7, ETV3L (Homo sapiens, UniProt Q6ZN32 1-361); details: protein: recombinant; tags: N-terminal GST; dsDNA, one strand shown
T7 sequence: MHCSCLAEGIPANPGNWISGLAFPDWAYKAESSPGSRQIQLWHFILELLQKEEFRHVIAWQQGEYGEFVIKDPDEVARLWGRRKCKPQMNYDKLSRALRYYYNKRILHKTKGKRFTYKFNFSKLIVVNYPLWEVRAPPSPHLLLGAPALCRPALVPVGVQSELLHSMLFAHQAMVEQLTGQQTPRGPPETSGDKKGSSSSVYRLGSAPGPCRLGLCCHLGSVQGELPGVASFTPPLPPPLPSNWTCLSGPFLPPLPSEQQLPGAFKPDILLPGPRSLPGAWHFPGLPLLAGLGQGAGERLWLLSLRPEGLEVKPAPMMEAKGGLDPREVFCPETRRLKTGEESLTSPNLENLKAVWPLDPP
Method in brief: as §1

[13] = target: T8, ETS2 (Homo sapiens, UniProt P15036 1-469); details: protein: recombinant; tags: N-terminal GST; dsDNA, one strand shown
T8 sequence: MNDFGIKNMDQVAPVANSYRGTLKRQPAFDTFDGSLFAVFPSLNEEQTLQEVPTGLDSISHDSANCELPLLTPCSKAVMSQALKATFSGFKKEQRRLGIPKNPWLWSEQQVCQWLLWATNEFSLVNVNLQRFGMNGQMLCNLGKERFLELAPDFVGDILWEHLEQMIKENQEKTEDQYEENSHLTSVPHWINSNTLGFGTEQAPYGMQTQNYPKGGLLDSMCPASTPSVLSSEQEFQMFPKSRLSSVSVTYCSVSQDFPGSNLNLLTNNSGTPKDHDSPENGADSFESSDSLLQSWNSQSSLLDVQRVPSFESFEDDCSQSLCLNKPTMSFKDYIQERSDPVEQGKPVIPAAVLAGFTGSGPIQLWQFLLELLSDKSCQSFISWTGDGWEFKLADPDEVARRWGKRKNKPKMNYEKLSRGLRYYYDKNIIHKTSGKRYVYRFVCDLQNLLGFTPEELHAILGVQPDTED
Method in brief: as §1

[14] = target: T9, SPDEF (Homo sapiens, UniProt O95238 1-335); details: protein: recombinant; tags: N-terminal GST; dsDNA, one strand shown
T9 sequence: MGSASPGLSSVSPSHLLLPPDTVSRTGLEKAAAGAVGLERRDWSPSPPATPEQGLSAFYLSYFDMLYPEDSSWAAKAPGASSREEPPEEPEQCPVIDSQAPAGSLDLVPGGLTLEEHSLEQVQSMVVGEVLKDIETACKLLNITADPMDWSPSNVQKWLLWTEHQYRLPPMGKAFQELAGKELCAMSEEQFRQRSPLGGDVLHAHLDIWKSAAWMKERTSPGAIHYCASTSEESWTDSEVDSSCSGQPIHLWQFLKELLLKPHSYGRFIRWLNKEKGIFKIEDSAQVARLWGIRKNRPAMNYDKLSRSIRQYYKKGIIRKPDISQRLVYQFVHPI
Method in brief: as §1

[15] = target: T10, ETV7 (Homo sapiens, UniProt Q9Y603 1-341); details: protein: recombinant; tags: N-terminal GST; dsDNA, one strand shown
T10 sequence: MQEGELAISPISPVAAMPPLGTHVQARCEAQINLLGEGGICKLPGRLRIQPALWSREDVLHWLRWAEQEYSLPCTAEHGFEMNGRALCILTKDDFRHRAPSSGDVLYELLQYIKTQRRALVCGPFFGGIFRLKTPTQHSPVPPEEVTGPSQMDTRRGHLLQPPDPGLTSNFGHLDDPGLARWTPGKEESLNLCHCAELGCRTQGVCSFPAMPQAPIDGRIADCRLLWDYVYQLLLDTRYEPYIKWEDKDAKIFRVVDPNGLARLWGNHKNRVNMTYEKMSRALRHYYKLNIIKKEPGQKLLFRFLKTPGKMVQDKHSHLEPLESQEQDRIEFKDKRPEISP
Method in brief: as §1

[16] = target: T11, ELF5 (Homo sapiens, UniProt Q9UKW6-2 1-255); details: protein: recombinant; tags: N-terminal GST; dsDNA, one strand shown
T11 sequence: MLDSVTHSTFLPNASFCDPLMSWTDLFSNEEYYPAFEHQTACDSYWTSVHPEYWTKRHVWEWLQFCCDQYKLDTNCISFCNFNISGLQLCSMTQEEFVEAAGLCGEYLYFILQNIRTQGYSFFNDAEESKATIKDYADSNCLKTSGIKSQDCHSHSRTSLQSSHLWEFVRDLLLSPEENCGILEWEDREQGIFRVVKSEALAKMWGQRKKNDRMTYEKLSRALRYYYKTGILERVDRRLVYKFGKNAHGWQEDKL
Method in brief: as §1

[17] = target: T12, ETV3 (Homo sapiens, UniProt P41162-2 1-143); details: protein: recombinant; tags: N-terminal GST; dsDNA, one strand shown
T12 sequence: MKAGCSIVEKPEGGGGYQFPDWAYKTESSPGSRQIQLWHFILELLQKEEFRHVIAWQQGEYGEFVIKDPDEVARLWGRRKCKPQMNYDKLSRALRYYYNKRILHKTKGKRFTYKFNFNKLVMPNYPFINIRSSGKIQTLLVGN
Method in brief: as §1

[18] = target: ETV6 (Homo sapiens, UniProt P41212 1-452); details: protein: recombinant; tags: N-terminal GST; dsDNA, one strand shown
Method in brief: as §1

Sequence of HSF1 (Q00613 whole entry): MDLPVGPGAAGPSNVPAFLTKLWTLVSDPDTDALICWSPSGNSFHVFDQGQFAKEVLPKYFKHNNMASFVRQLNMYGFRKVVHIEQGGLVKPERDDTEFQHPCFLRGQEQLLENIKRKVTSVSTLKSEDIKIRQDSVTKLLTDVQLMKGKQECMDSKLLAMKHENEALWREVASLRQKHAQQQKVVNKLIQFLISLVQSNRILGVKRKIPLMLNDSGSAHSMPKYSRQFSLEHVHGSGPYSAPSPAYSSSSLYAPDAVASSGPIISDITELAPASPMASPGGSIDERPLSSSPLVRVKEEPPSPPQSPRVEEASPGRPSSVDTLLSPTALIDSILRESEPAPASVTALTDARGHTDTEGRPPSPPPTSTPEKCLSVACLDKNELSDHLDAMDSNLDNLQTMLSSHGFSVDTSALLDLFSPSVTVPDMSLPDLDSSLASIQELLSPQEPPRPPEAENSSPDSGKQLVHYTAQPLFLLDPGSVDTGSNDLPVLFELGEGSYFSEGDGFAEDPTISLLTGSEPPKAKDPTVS
Sequence of CRX (O43186 whole entry): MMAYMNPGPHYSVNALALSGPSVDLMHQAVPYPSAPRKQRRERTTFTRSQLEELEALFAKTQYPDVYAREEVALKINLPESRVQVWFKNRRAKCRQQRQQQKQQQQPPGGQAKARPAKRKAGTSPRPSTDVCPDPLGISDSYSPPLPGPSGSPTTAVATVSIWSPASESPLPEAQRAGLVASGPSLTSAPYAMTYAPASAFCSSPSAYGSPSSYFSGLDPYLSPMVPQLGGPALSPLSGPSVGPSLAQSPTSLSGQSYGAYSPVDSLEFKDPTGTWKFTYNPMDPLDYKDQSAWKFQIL
Sequence of ELF4 (Q99607 whole entry): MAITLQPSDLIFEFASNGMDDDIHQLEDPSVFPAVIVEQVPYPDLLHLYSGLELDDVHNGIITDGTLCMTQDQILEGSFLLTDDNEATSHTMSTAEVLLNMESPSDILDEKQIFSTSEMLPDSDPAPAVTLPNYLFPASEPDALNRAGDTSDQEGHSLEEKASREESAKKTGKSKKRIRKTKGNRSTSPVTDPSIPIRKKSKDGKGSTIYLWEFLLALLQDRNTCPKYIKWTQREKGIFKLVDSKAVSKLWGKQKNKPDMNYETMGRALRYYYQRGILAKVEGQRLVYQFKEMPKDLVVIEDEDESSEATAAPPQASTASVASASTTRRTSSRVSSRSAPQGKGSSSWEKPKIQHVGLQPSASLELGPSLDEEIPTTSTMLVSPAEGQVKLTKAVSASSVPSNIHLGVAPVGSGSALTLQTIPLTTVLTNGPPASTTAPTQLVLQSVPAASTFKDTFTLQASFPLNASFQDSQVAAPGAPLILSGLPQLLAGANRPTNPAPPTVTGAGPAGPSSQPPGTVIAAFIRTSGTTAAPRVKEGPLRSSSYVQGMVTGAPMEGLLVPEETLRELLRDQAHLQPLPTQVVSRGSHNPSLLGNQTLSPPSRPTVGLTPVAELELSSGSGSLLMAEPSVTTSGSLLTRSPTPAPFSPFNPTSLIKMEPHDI
Sequence of ETV1 (P50549 whole entry): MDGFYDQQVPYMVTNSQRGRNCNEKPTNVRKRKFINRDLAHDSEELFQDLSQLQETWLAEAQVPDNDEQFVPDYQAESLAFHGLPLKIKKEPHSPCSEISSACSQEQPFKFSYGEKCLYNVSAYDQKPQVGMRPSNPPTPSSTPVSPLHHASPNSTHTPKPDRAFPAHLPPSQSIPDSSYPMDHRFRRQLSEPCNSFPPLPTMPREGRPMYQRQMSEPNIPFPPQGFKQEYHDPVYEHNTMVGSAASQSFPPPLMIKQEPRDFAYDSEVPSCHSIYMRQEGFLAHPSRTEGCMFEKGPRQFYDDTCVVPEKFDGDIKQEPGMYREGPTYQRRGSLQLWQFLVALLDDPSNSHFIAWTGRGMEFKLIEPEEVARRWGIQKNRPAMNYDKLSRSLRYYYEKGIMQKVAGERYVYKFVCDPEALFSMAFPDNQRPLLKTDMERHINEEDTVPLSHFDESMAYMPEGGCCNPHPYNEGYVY
Sequence of ETV6 (P41212 whole entry): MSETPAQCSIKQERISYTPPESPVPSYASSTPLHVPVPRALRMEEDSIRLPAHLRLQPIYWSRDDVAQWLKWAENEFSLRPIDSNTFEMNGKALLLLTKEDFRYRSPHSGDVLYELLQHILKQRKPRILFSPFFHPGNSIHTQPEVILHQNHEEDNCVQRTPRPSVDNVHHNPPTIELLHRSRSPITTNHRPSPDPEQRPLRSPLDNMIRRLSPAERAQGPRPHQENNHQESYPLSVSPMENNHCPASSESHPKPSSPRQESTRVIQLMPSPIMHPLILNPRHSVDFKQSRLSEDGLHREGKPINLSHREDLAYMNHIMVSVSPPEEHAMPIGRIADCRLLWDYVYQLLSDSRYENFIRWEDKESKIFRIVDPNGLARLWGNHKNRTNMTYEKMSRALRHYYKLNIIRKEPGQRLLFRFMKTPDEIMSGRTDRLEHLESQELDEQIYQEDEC
Sequence of ETV5 (P41161 whole entry): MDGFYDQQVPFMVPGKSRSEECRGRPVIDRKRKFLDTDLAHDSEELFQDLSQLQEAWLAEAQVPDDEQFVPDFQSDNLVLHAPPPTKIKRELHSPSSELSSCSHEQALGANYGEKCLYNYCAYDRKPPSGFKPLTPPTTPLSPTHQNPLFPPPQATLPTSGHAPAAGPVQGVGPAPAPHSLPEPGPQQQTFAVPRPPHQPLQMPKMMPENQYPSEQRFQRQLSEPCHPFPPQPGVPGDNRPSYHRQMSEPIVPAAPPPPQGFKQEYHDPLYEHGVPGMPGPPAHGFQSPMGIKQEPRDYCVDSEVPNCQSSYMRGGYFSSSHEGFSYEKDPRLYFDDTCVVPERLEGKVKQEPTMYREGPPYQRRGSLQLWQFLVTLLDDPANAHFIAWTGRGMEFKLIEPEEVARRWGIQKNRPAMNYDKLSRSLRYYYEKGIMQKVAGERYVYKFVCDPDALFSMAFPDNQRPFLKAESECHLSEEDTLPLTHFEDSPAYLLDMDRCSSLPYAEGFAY

Sequence: ATACGA
- binding signal [1]: 1.16 fold enrichment (6-mer frequency, TF over GST control)
- binding signal [2]: 1.17 fold enrichment (6-mer frequency, TF over GST control)
- binding signal [3]: 1.22 fold enrichment (6-mer frequency, TF over GST control)
- binding signal [4]: 1.01 fold enrichment (6-mer frequency, TF over GST control)
- binding signal [5]: 1.21 fold enrichment (6-mer frequency, TF over GST control)
- binding signal [6]: 1.08 fold enrichment (6-mer frequency, TF over GST control)
- binding signal [7]: 1.05 fold enrichment (6-mer frequency, TF over GST control)
- binding signal [8]: 1.08 fold enrichment (6-mer frequency, TF over GST control)
- binding signal [9]: 1.17 fold enrichment (6-mer frequency, TF over GST control)
- binding signal [10]: 1.19 fold enrichment (6-mer frequency, TF over GST control)
- binding signal [11]: 1.17 fold enrichment (6-mer frequency, TF over GST control)
- binding signal [12]: 1.1 fold enrichment (6-mer frequency, TF over GST control)
- binding signal [13]: 1.17 fold enrichment (6-mer frequency, TF over GST control)
- binding signal [14]: 1.18 fold enrichment (6-mer frequency, TF over GST control)
- binding signal [15]: 1.11 fold enrichment (6-mer frequency, TF over GST control)
- binding signal [16]: 1.17 fold enrichment (6-mer frequency, TF over GST control)
- binding signal [17]: 1.11 fold enrichment (6-mer frequency, TF over GST control)
- binding signal [18]: 1.08 fold enrichment (6-mer frequency, TF over GST control)
